Laboratory results reported in PubChem BioAssay (NCATS).
Inconclusive results are not listed. A call without a number means that no potency is given here. Calls of active or inactive are those of the source. Calls come from the whole dose curve; as a rule, active = well fitted cell-killing curve with a large enough effect; inconclusive = small, poorly fitted or top-dose-only effect, or effect the other way; inactive = flat fitted curve, though single readings scatter.

Each compound was assayed on Tov-21-G (assay: Primary qHTS to identify gynecologic anti-cancer compounds using libraries of approved drugs and bioactive compounds (AID 1345084; note: nearly all actives have a fitted effect of over 55% in size)). Details: Gynecologic cancer cell panel viability, ATPlite luminescence, 48 h; series mostly up to 57.5 µM.
How it was run: (§1)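 In this quantitative HTS, cell killing is estimated from loss of ATP-dependent luciferase light. Cells see five compound concentrations over a 48 h exposure.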

Q: Which Potency does the source give for C=C(C(=O)OC[C@H]1O[C@@H](OC(=O)/C=C/c2ccccc2)[C@H](O)[C@@H](O)[C@@H]1O)C(O)CO (some centres not stated) here?
A: inactive

Q: Which Potency does the source give for COc1cc(O)cc(OC2OC(CO)C(O)C(O)C2O)c1 (configuration not stated) here?
A: inactive

Q: With C=C1CCC2[C@](C)(CCC[C@@]2(C)C=O)[C@H]1CC/C(C)=C/CO (some centres not stated) as the compound, how does the Potency read?
A: inactive

Q: Nc1nc(O)c(C2=C3C(=Nc4ccccc43)C(=O)NCC2)[nH]1 was tested. Which Potency did it give?
A: inactive

Q: With CC(=O)C1(C)CCC2C3C=C(C)C4=CC(=O)CCC4(C)C3CCC21C (configuration not stated) as the compound, how does the Potency read?
A: inactive

Q: How did the Potency turn out when O=C(Nc1nnc(-c2ccc3c(c2)OCCO3)o1)C1CCCCC1 was run?
A: inactive

Q: CCC(C)C(=O)O[C@H]1[C@H](O)[C@@]2(COC(C)=O)C(CC1(C)C)C1=CCC3[C@@]4(C)CC[C@H](O[C@@H]5O[C@H](C(=O)O)[C@@H](O)[C@H](O)[C@H]5O)[C@@](C)(CO)C4CC[C@@]3(C)[C@]1(C)C[C@@H]2O (some centres not stated) was tested. Which activity change, negative = cytotoxicity did it give?
A: 17.2% [at 11.6 µM] (inactive)

Q: How did the Potency turn out when O=C(Nc1cc(C(F)(F)F)ccc1N1CCCCC1)c1ccncc1 was run?
A: inactive

Each compound was assayed on Tov112D in the same assay as above. Details: Gynecologic cancer cell panel viability, ATPlite luminescence, 48 h; series mostly up to 57.5 µM.
How it was run: as §1

Q: CCC(C)/C=C(C)/C=C/C1=CC2=CC(=O)C3(C)OC(C)(O)C(C(=O)OC)C3C2=CO1 (configuration not stated) was tested. Which Potency did it give?
A: inactive

Q: With CN(C)CCOC(C)(c1ccccc1)c1ccc(Cl)cc1 (configuration not stated) as the compound, how does the Potency read?
A: inactive

Q: Cc1ccc(-c2ncc[nH]2)cc1NC(=O)c1ccc(OCc2ccccn2)cc1 was tested. Which Potency did it give?
A: inactive

Q: With C=C1CC[C@H]2C(=C)CC[C@H]3C(=C)C(=O)O[C@@H]3[C@@H]12 as the compound, how does the Potency read?
A: inactive

Q: O=C(NC[C@H]1CN(c2ccc(N3CCOCC3=O)cc2)C(=O)O1)c1ccc(Cl)s1 was tested. Which Potency did it give?
A: inactive

Q: CCOc1ccc(CCNC(=O)c2cc3sc(Cl)cc3n2C)cc1OCC was tested. Which Potency did it give?
A: inactive

Q: For CC(C)c1noc(C2CCN(c3ncnc(Nc4ccc(S(C)(=O)=O)cc4F)c3[N+](=O)[O-])CC2)n1, which Potency is on record?
A: inactive

Q: Which Potency does the source give for O=C(NO)c1ccc(CC(=O)N(CCO)c2ccccc2)cc1 here?
A: inactive

Q: With CC(C)C[C@H](CO)Nc1nc(S[C@@H](C)c2ccccc2)nc2nc(N)sc12 as the compound, how does the Potency read?
A: inactive

Q: Which Potency does the source give for Cc1ccnc(NC(=O)C(C)c2cccc(C(=O)c3ccccc3)c2)c1 (configuration not stated) here?
A: inactive

Q: How did the Potency turn out when O=C(NCC(=O)N1CCCC1)Nc1ccc2cnccc2c1 was run?
A: inactive

Q: COc1cc(O)cc(/C=C/c2cccc(O)c2)c1 was tested. Which Potency did it give?
A: inactive

Q: With COc1cc(OC)c(NC(=O)c2ccc(Cc3cc4c(cc3C)C(C)(C)CCC4(C)C)o2)c(OC)c1 as the compound, how does the Potency read?
A: inactive

Q: Which Potency does the source give for NS(=O)(=O)c1ccc(NC(=O)Nc2ccc(F)cc2)cc1 here?
A: inactive

Q: CC(=O)C1=C(O)C=C2Oc3c(C(C)=O)c(O)c(C)c(O)c3[C@]2(C)C1=O was tested. Which Potency did it give?
A: inactive

Q: For C=C1C(=O)O[C@@H]2[C@H]1CCC(C)=C(CCC(=O)O)[C@@]2(C)O, which Potency is on record?
A: inactive

Q: With CCOC(=O)CCNc1cc(N2CCc3ccccc3CC2)nc(-c2cccnc2)n1 as the compound, how does the Potency read?
A: inactive

Q: For COC(=O)c1sccc1S(=O)(=O)Nc1ccc(Nc2ccccc2)cc1OC, which Potency is on record?
A: inactive

Q: How did the Potency turn out when CNC(=O)c1ccc2c(c1)CCO[C@H]2CCN1CCN(c2ccc(OC)cc2)CC1 was run?
A: inactive

Q: For O=C(Nc1ccc(-n2nc(C(F)(F)F)cc2C(F)(F)F)cc1)c1ccncc1F, which Potency is on record?
A: inactive

Q: For C[C@@H]1C[C@H]2O[C@@]3(O[C@@H]2C(C)(C)O)C(O)[C@@]2(C)C4CCC5C(C)(C)[C@@H](O[C@H]6OC[C@H](O)[C@@H](O)[C@@H]6O)CC[C@@]56C[C@@]46CC[C@]2(C)C13 (some centres not stated), which Potency is on record?
A: inactive

Q: With CC(O)C(C)n1ncn(-c2ccc(N3CCN(c4ccc(OCC5COC(Cn6cncn6)(c6ccc(Cl)cc6Cl)O5)cc4)CC3)cc2)c1=O (configuration not stated) as the compound, how does the Potency read?
A: inactive

Q: How did the Potency turn out when CCn1c2ccccc2c2cc(Nc3ccnc(NCCCN4CCOCC4)n3)ccc21 was run?
A: inactive

Q: For CC(=O)OC1CC2(C)C(CCC(C)C23Cc2c(O)cc(CO)c(C=O)c2O3)C(C)(C)C1O (configuration not stated), which Potency is on record?
A: inactive

Q: For CCOC(=O)c1ccc(OCCC2CCN(c3ccc(C)nn3)CC2)cc1, which Potency is on record?
A: inactive

Q: Which Potency does the source give for C/C=C(\C)C(=O)OC1C(C)C2(O)C(C=C(CO)CC3(O)C(=O)C(C)=CC32)C2C(C)(C)C12OC(C)=O (configuration not stated) here?
A: inactive

Q: For COc1ccccc1OCCNCC(O)CCOc1cccc2[nH]c3ccccc3c12 (configuration not stated), which Potency is on record?
A: inactive

Q: Which Potency does the source give for COc1ccc(NC(=O)C2C[C@H](C)CC[C@H]2C(C)C)cc1 (some centres not stated) here?
A: inactive

Q: Which Potency does the source give for CNc1nc(Nc2ccc(C(=O)N3CCOCC3)cc2OC)nc2[nH]cc(Cl)c12 here?
A: inactive

Q: O=C(Nc1ncc([N+](=O)[O-])s1)c1ccccc1O was tested. Which Potency did it give?
A: inactive

Q: Cc1nc(C(=O)N2CCC[C@H]2Cc2nnc(-c3ccccc3)o2)c(-c2ccccc2F)s1 was tested. Which Potency did it give?
A: inactive

Q: How did the Potency turn out when C=C(C(=O)OC[C@H]1O[C@@H](OC(=O)/C=C/c2ccccc2)[C@H](O)[C@@H](O)[C@@H]1O)C(O)CO (some centres not stated) was run?
A: inactive

Q: Which Potency does the source give for COc1cc(O)cc(OC2OC(CO)C(O)C(O)C2O)c1 (configuration not stated) here?
A: inactive

Q: How did the Potency turn out when C=C1CCC2[C@](C)(CCC[C@@]2(C)C=O)[C@H]1CC/C(C)=C/CO (some centres not stated) was run?
A: inactive

Q: How did the Potency turn out when Nc1nc(O)c(C2=C3C(=Nc4ccccc43)C(=O)NCC2)[nH]1 was run?
A: inactive

Q: Which Potency does the source give for CC(=O)C1(C)CCC2C3C=C(C)C4=CC(=O)CCC4(C)C3CCC21C (configuration not stated) here?
A: inactive

Q: For O=C(Nc1nnc(-c2ccc3c(c2)OCCO3)o1)C1CCCCC1, which Potency is on record?
A: inactive

Q: CCC(C)C(=O)O[C@H]1[C@H](O)[C@@]2(COC(C)=O)C(CC1(C)C)C1=CCC3[C@@]4(C)CC[C@H](O[C@@H]5O[C@H](C(=O)O)[C@@H](O)[C@H](O)[C@H]5O)[C@@](C)(CO)C4CC[C@@]3(C)[C@]1(C)C[C@@H]2O (some centres not stated) was tested. Which activity change, negative = cytotoxicity did it give?
A: 6.69% [at 11.6 µM] (inactive)

Q: Which Potency does the source give for O=C(Nc1cc(C(F)(F)F)ccc1N1CCCCC1)c1ccncc1 here?
A: inactive
